# In the library only some 12% were active in any assay of this set; here they are far more common.
# BAZ2B inh = BAZ2B (human) inhibition; Q9UIF8; AlphaScreen BAZ2B-H3K14Ac peptide displacement; Potency, µM (highest dose often 114 µM), for the others: top-dose activity change, negative = inhibition, hits mostly inhibitors; actives 4.4% (n = 360,000); AID 504333; further: on the % scale 0 is the no-effect control and ±100 the full control effect; nearly all actives have a fitted effect of over 60% in size
#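 AlphaScreen displacement: compounds (up to 110uM) incubated 30 min at room temperature with a preformed 50 nM BAZ2B/50 nM biotinylated H3K14Ac peptide complex in PBS pH 7.4 with Tween-20. Donor and acceptor beads at 10 ug/mL final added, 20 min light-protected before reading.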
# HP1b chromo inh = inhibitors of HP1-beta chromodomain binding to methylated histone tails; AlphaScreen HP1-beta / biotin-H3K9me3 peptide binding; Potency, µM (highest dose often 114 µM), inactives show at the top dose activity change, negative = inhibition, hits mostly inhibitors; actives 0.56% (n = 390,000); further: nearly all actives have a fitted effect of over 70% in size
# Target sequence (P83916 whole entry, looked up): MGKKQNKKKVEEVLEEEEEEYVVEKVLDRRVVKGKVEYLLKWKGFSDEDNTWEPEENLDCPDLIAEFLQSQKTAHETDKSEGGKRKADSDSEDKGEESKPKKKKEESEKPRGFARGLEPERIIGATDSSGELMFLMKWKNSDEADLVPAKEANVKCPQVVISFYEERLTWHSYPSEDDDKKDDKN
#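 HP1-beta protein (50 nM final) preincubated 30 min at room temperature with biotinylated H3(1-18)K9me3 peptide (50 nM) in PBS pH 7.4, 0.01% Tween-20, then compound added for 30 min. AlphaScreen streptavidin donor/nickel chelate acceptor beads (10 ug/mL final), 30 min dark, luminescence read.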
# JMJD2A Tudor = JMJD2A Tudor domain (human) inhibition | O75164 | AlphaScreen JMJD2A-Tudor / H3K4me3 peptide binding | Potency, µM (doses to about 114 µM), for inactives: at the highest dose activity change, negative = inhibition, hits mostly inhibitors | actives 4.4% (n = 390,000) | AID 504339; further: on the % scale 0 is the no-effect control and ±100 the full control effect; nearly all actives have a fitted effect of over 50% in size
# Sfp PPTase inh = blocks B. subtilis Sfp PPTase activity; Q9F4F7; AID 1490; Potency, µM, inactives show largest response in the series, negative = inhibition, hits mostly inhibitors; Biochemical Sfp PPTase activity, qHTS; actives 3.5% (n = 310,000);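 further: the enzyme is Sfp with the accession as filed and its product quenches rhodamine fluorescence; 0% = enzyme reaction without inhibitor and -100% = no enzyme wells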
#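 After 15 min at room temperature with compound, 15 nM Sfp received 5 uM rhodamine-CoA plus 12.5 uM BHQ-2-ybbR (50 mM Hepes pH 7.6, 10 mM MgCl2). Rate came from the fluorescence difference over 30 min, ex 525/em 598 nm.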
# G9a block = G9a (human) methyltransferase inhibition; Potency, µM (titrated, usually from 102 µM), inactives show at the highest dose activity, negative = inhibition, most hits filed as inhibitors; AID 504332; G9a H3K9 monomethylation, AlphaScreen, 2 h; Q96KQ7; actives 8.8% (n = 350,000); further: on the % scale 0 is the no-effect control and ±100 the full control effect; nearly all actives have a fitted effect of over 75% in size
# Target sequence (Q96KQ7 913-1193 limits assumed): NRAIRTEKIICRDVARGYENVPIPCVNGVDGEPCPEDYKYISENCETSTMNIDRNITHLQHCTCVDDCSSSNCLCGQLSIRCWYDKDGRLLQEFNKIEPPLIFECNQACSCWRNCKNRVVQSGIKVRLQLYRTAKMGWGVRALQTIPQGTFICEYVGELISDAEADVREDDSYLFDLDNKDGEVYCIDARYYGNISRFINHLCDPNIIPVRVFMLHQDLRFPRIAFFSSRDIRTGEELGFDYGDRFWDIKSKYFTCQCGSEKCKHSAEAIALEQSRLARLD
#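 G9a (20 nM) preincubated 15 min RT with compounds, then 500 nM biotinylated H3K9 peptide and 20 uM SAM added; 2 h RT reaction. Monomethyl-H3K9 product detected by AlphaScreen with anti-H3K9me1 antibody, streptavidin donor and anti-rabbit IgG acceptor beads.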
# An asterisk follows results filed as active; ? = inconclusive; · = not tested or not shown; [ ] = remark or other dose. The call rests on the fitted dose curve; in most records, active means well fitted curve in the direction sought with a large enough effect; inconclusive means small, poorly fitted or top-dose-only effect, or another doubt; inactive means no such curve, though single readings can be large; an effect the other way counts as inactive or inconclusive. Potency means the concentration at half of the fitted maximal effect.
SMILES,BAZ2B inh,HP1b chromo inh,JMJD2A Tudor,Sfp PPTase inh,G9a block
Cc1nc(NC(=O)c2ccccc2)sc1-c1csc(Nc2ccc(Cl)cc2Cl)n1,50µM*,·,·,-19%,25µM*
Cc1cccnc1NC(=O)CCc1c[nH]c2ccccc12,-25%,22%,-23%,15%,20%
CC1S/C(=N/N=C2CCC(C(C)(C)C)CC2)NC1=O (centres undefined),56µM*,26%,-22%,-2%,45%[59 µM]
CN1CCN(C(=S)NC(=O)c2ccccc2Br)CC1,1%,14%,-16%,-15%,11%
Cc1ccc(N2CCN(/N=C/C=C/c3ccccc3)CC2)cc1,3%,2%,-14%,17%,24%[59 µM]
C=CC[C@](C)(O)c1ccccc1,·,·,·,7%,·
N=C1N(c2ccccc2)C(=S)C(=Nc2ccccc2)N1c1ccccc1,·,45µM*,25µM*,·,·
COc1ccc(N2CCN(C(c3cc(OC)ccc3OC)c3nnnn3Cc3ccco3)CC2)cc1 (centres undefined),45µM*,16µM*,50µM*,-15%,16µM*
Cc1nc2cnc(N3CCNCC3)nc2n(CCC#N)c1=O,·,·,·,36%,-6%[12.7 µM]
COc1ccc2nc(NN=C(C)c3ccccn3)cc(C)c2c1,·,?,45µM*,·,·
N#Cc1c(-c2ccco2)nc(SCC(=O)Nc2cccc(Cl)c2)[nH]c1=O,-12%,14%,?,50µM*,35µM*
O=C(O)CSc1nnc(-c2ccc(S(=O)(=O)N3CCCC3)cc2)n1Cc1ccco1,-5%,23%,-35%,32µM*,56µM*
C=CCOc1cccc(C2/C(=C(/O)c3ccc4c(c3)CC(C)O4)C(=O)C(=O)N2CCN2CCOCC2)c1 (centres undefined),-22%[57.1 µM],11%,-12%,6%,50µM*
COc1ccccc1C(=O)N/C(=C\c1ccc(Br)cc1)C(=O)NCC(=O)O,7%,11%,-7%,11%,8%[59 µM]
COc1ccc(NC(=O)Cn2cnc3c(nnn3-c3ccc(C)cc3)c2=O)cc1,-15%,·,·,-2%,7%
O=C1C2C3C=CC(C2C(=O)N1c1nccs1)C1C(=O)N(c2nccs2)C(=O)C31 (centres undefined),·,-12%,3%,14%,-33%
O=C1CC(N2CCC(Cc3ccccc3)CC2)C(=O)N1CCc1ccccc1 (centres undefined),0%,25%,-5%,56µM*,50µM*
O=C(COc1ccccc1Cl)N(Cc1cccc(F)c1)C1CCS(=O)(=O)C1 (centres undefined),-2%,7%,-16%,·,0%[59 µM]
CCN(CC)CCC#CC1(O)c2ccccc2-c2ccccc21,?,25%,-7%,17%,-4%
Cc1ccc(-c2nn(-c3ccccc3)cc2C(=O)N2CCN(C3CCS(=O)(=O)C3)CC2)cc1 (centres undefined),7%,30%,-4%,·,7.1µM*
COc1ccc(CCNC(=O)c2cc(COc3c(C)cccc3C)on2)c(OC)c1,-3%,43%,-6%,12%,35%
O=C(CCCCn1c(=O)c2ccccc2n(Cc2ccccc2Cl)c1=O)NCCc1ccccc1,41%,60%,-13%,·,27%[59 µM]
COC(=O)Nc1ccc(S(=O)(=O)N2CCC(C(=O)N3CCC(C)CC3)CC2)cc1,-8%,-3%,11µM*,1%,11%
O=C1OCCN1/N=C\c1ccc([N+](=O)[O-])o1,·,·,·,6%,-24%[21.5 µM]
Cc1cccc(NC(=O)Cn2c([N+](=O)[O-])cnc2C)c1C,-2%,·,·,-8%,15%
SMILES,BAZ2B inh,HP1b chromo inh,JMJD2A Tudor,Sfp PPTase inh,G9a block
Cn1cc(C=C2C(=O)OC3(CCCCC3)OC2=O)c2ccccc21,-15%,27%,-22%,-19%,·
COC(=O)C/C=C\[C@@H](C)[C@@H](/C=N\OC[C@@H](C)[C@H](OCc1ccccc1)C(C)C)NS(=O)(=O)c1ccc(C)cc1,·,·,·,9%,·
Cc1nc2c(C(=O)NCCc3ccccc3)cnn2c(C)c1Cc1c(F)cccc1Cl,-1%,42%,0%,·,1%[59 µM]
O=C1COc2ccc(C(=O)c3ccccc3C(=O)O)cc2N1,1%,23%,-11%,28%,?
CCCCNCC(O)(c1ccc(Cl)cc1)c1ccc(Cl)cc1,2%,10%,1%,17%,1%
Fc1ccc(NC(=S)N2CCCc3ccccc32)cc1,?,-17%,-26%,-20%,40µM*
Oc1ccc(N=Nc2ccc(Br)cc2)c(O)c1,25µM*,-9%,-34%,-8%,?
O=C(O/C(=C/c1ccccc1)C(F)(F)F)c1ccccc1,·,196%,118%,·,·
COC(=O)[C@H](C)NC(=O)c1cc2c(cn1)[nH]c1ccccc12,?,?,40µM*,8.9µM*,1.4µM*
C#CCNC(=O)C1=C[C@H](c2ccc(C(F)(F)F)cc2)C[C@H](OCc2ccc(CO)cc2)O1,3%,27%,-22%,9%,14%[12.7 µM]
CCc1nnc(NC(=O)c2ccc(NC(=O)C(C)C)cc2)s1,-16%,24%,-8%,6%,56µM*
CN=c1scc(-c2cccs2)n1/N=C/c1ccc(O)c(O)c1O,25µM*,5µM*,25µM*,11µM*,7.9µM*
Cn1cccc1/C=C1\SC(=Nc2cccc(O)c2)NC1=O,25µM*,?,?,-20%,·
C#CCOCCOCCOCCNc1nc(N2CCN(C(=O)[C@H](CCCCN)n3cc([C@@H](N)CC(C)C)nn3)CC2)nc(N2CCN(C(=O)[C@H](Cc3ccc(O)cc3)n3cc([C@@H](N)CC(C)C)nn3)CC2)n1,56µM*,-7%,79µM*,20%,4%[12.7 µM]
CCOC(=O)c1c(-c2ccccc2)csc1NC(=O)c1nn(CC)cc1Br,10%,5%,-10%,-23%,?
Cc1ccc(-c2nc(SCC(=O)NCc3ccco3)c3c(=O)n(C)c(=O)n(C)c3n2)cc1,4%,26%[57 µM],-1%,·,4%[59 µM]
Cc1ccccc1C(=O)NC(=S)Nc1ccccc1C(=O)O,-19%,-20%,-10%,?,20µM*
O=C1C2CC=C(Cl)CC2C(=O)N1CC1OCCc2ccccc21 (centres undefined),-10%,35%,-4%,-15%,?
CN(C)c1ccc(CNC(=O)CN2C(=O)CSc3ccc(S(=O)(=O)N4CCCC4)cc32)cc1,?,-23%,?,·,11µM*
COc1ccc(C2=Nc3cccc4cccc(c34)N2)cc1,-37%,-4%,-27%,13%,?
COc1ccc(Cl)cc1N/C(N)=N/c1nc(C)cc(=O)[nH]1,-12%,24%,?,-13%,20µM*
CN(C)c1ccc(CNC(=O)CCS(=O)(=O)c2ccc3c(c2)n(C)c(=O)c(=O)n3C)cc1,?,-27%,?,4%,18µM*
Clc1ccc(-c2nc3ccccn3c2Nc2ccc3c(c2)OCCO3)s1,14%,?,45µM*,·,18%[59 µM]
Cc1cc(=O)oc2cc(OCC(=O)Nc3nnc(C(C)C)s3)ccc12,-9%,16%,-15%,-3%,45µM*
CN1CCN(C(=O)c2sc(=S)n(-c3ccccc3)c2N)CC1,-7%,?,100µM*,-94%,?

# Screening data as filed in PubChem BioAssay.
